Bioassay records (PubChem)
TDP1 cell CPT – qHTS for Inhibitors of human tyrosyl-DNA phosphodiesterase 1 (TDP1): qHTS in cells in presence of CPT. Potency, µM (doses to about 46.2 µM), for inactives: at the top dose activity change, negative = growth inhibition, usual class: inhibitors. 420,000 compounds, 12% hits. chicken DT40 Tdp1-/-;hTDP1 cells + 20 nM CPT, ATP luminescence, 48 h. AID 686979, 2013; further: potency means the concentration at half of the fitted maximal effect; on the % scale 0 is the no-effect control and ±100 the full control effect; nearly all actives have a fitted effect of over 55% in size
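Chicken DT40 Tdp1-/- cells stably complemented with human TDP1 were seeded at 400 cells/well in medium containing 20 nM camptothecin, exposed to pin-transferred compounds, and grown at 37 °C for at least 48 hr. Viability was read as ATP luminescence.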
DT40 TDP1 no CPT – qHTS for Inhibitors of human tyrosyl-DNA phosphodiesterase 1 (TDP1): qHTS in cells in absence of CPT; DT40 Tdp1-/- hTDP1 cells, no CPT, ATP luminescence, 48 h; Potency, µM (titrated, usually from 46.2 µM), for inactives: at the top dose activity change, negative = growth inhibition, usual class: inhibitors; 420,000 compounds, 15% hits; AID 686978, 2013; further: potency means the concentration at half of the fitted maximal effect; on the % scale 0 is the no-effect control and ±100 the full control effect; nearly all actives have a fitted effect of over 55% in size
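Chicken DT40 Tdp1-/- cells complemented with human TDP1, screened without camptothecin (DMSO vehicle only), 400 cells/well. Compounds pin-transferred, cells incubated at 37 °C for at least 48 hr. Growth read as ATP-dependent luminescence (CellTiter-Glo, 30 min at RT).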
HepG2 viability – qHTS for Inhibitors of TGF-b: Cytotox Counterscreen; HepG2 CAGA-GFP viability, ATP luminescence, 18 h; Potency, µM (series often up to 46.1 µM), for the others: at the top dose activity change, negative = cytotoxicity, hits mostly cytotoxic; 410,000 compounds, 0.76% hits; AID 588856, 2011; further: potency means the concentration at half of the fitted maximal effect
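HepG2 CAGA-GFP cells (1000/well, DMEM with 1% FBS) received compound, then TGF-beta at 500 pg/mL final, and were incubated 18 hours at 37 degrees C. Viability was read by CellTiter-Glo luminescence. Media-only wells were set as complete cell-killing and DMSO as no toxicity.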
TGFb SMAD3 inh – qHTS for Inhibitors of TGF-b | 410,000 compounds, 1.2% hits | HepG2 CAGA-GFP TGF-b/SMAD3 reporter, GFP fluorescence, 18 h; TGF-beta stimulated, 500 pg/mL final | Potency, µM (top dose mostly 46.1 µM), for inactives: at the top dose activity, negative = inhibition, actives largely listed as inhibitors; further: potency means the concentration at half of the fitted maximal effect; on the % scale 0 is the no-effect control and ±100 the full control effect; nearly all actives have a fitted effect of over 65% in size
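Cell-based qHTS in HEPG2 carrying a CAGA-GFP Smad reporter; compounds added before 500 pg/mL final TGF-beta, 18 h incubation at 37 degrees C, GFP fluorescence quantified per cell by imaging cytometry.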
IL1B secr inh – qHTS for Inhibitors of Inflammasome Signaling: IL-1-beta AlphaLISA Primary Screen | THP-1 LPS/ATP IL-1B secretion, AlphaLISA, 16 h; stronger effect = lower value | activity change, % at 57.5 µM | 360,000 compounds, 4.7% hits | AID 743279, 2014; in the data active means activity change below about -50%; inconclusive means mostly about -30% to -49%; further: on the % scale 0 is the no-effect control and ±100 the full control effect
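Secreted IL-1B measured by AlphaLISA bead assay after 16 h compound exposure of THP-1 cells; compounds (final up to 57.5 uM) added 1 h before LPS (250 ng/mL) and ATP (1.25 mM) stimulation; lower signal means less secretion.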
TDP1 block – qHTS Assay for Inhibitors of Tyrosyl-DNA Phosphodiesterase (TDP1). 350,000 compounds, 0.28% hits. recombinant TDP1, AlphaScreen DNA substrate cleavage. AID 485290, 2010. Potency, µM (top dose mostly 130 µM), for inactives: at the highest dose activity change, negative = inhibition, most hits filed as inhibitors; further: potency means the concentration at half of the fitted maximal effect; on the % scale 0 is the no-effect control and ±100 the full control effect; nearly all actives have a fitted effect of over 40% in size
Target sequence (Q9NUW8 whole entry, looked up): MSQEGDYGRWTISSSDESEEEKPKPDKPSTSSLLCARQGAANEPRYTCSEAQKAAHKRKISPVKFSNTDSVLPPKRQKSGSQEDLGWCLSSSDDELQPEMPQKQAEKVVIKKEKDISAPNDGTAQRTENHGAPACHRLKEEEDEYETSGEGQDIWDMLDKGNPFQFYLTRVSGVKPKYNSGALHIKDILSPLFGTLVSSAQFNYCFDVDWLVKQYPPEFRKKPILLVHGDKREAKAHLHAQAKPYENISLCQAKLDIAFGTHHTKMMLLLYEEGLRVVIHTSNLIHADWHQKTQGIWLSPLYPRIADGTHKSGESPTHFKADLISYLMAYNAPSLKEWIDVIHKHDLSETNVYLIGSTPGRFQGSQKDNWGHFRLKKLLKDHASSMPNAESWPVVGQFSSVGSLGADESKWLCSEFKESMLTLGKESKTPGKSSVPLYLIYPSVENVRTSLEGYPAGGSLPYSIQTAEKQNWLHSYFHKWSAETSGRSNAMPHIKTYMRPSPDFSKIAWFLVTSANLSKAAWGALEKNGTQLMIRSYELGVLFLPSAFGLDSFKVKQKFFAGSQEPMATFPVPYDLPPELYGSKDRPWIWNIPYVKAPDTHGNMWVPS
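Compounds were preincubated with Tdp1 (1 nM final) for 15 min at room temperature before substrate (15 nM final) started a 5 min reaction; beads (10 ug/ml final) were then added for 10 min before AlphaScreen detection.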
The depositor's hits bear a star; ? = inconclusive; . = not tested or not shown; [ ] = another dose, or the depositor's remark. The list is not random: actives were taken first. Their share in the collection is about 19%. Unless noted, the call rests on the fitted dose curve; in most records, active means well fitted curve in the direction sought with a large enough effect; inconclusive means small, poorly fitted or top-dose-only effect, or another doubt; inactive means no such curve, though single readings can be large; an effect the other way counts as inactive or inconclusive.

SMILES	TDP1 cell CPT	DT40 TDP1 no CPT	HepG2 viability	TGFb SMAD3 inh	IL1B secr inh	TDP1 block
Cc1ccc(OCC(=O)Nc2cc(S(=O)(=O)N3CCCCC3)ccc2N2CCN(C)CC2)c(C)c1	15µM*	9.2µM*	-29%	-9%	?	1%
COc1ccc(-c2ccc(C(=O)NCC3CC3)c3occc23)c(C)c1	21µM*	?	-22%	-24%	?	.
CCc1ccccc1O	.	.	.	.	.	6%
CCOCCCNc1ncnc2c1[nH]c1ccccc12	10µM*	16µM*	-24%	0%	0	7%
O=C(C1CCN(S(=O)(=O)N2CCOCC2)CC1)N1CCN(c2ccc(F)cc2)CC1	8.2µM*	10µM*	-9%	-4%	9	4%
COc1ccc(C(=O)c2sc(Nc3ccc(NC(C)=O)cc3)nc2C)cc1	29µM*	16µM*	-23%	-25%	44	.
Cn1c(=O)c2c(nc(CN3CCCCC3)n2Cc2c(F)cccc2Cl)n(C)c1=O	?	23µM*	-4%	24%	12	.
C=C1CC[C@H](O)C/C1=C/C=C1\CCC[C@]2(C)[C@@H]([C@H](C)CC[C@@H](O)C(C)(C)O)CC[C@@H]12	.	.	.	.	.	6%
Cc1cc(=O)oc2cc(OCC(=O)Nc3nnc(C(C)C)s3)ccc12	-13%	2%	-2%	-1%	28	9%
COc1ccc(C(=O)N/C(=C\c2cn(C)c3ccccc23)C(=O)N2CCN(C)CC2)cc1	3%	26%	-4%	2%	-16	5%
C[n+]1ccccc1N1CCN(c2ccccc2Cl)CC1	23µM*	?	-30%	-12%	-3	3%
CC(=O)c1sc(NC(C)c2ccccc2)nc1C (centres undefined)	9%	-15%	12%	6%	29	13%
COc1ccc(NS(=O)(=O)c2cc(OC)ccc2OC)cc1	-20%	?	15%	27%	21	.
CCN(CC(=O)Nc1cccc(C(C)=O)c1)S(=O)(=O)c1ccc(OC)cc1	2%	?	-30%	8%	4	-4%
CC(C)(C)NC(=O)NC(=O)COC(=O)COc1ccc(Cl)cc1Cl	18µM*	?	3%	-3%	8	1%
COc1ccc(C(=O)OCc2cc(=O)n3nc(-c4cccs4)sc3n2)cc1	-17%	?	9%	?	.	-2%
C#CCN(C(=O)C1CCC(=O)N(CCc2cccc(F)c2)C1)C1CCCCC1 (centres undefined)	18µM*	6.5µM*	-8%	-1%	2	.
N#CCCn1nc(-c2ccccc2)cc1Nc1ccccc1NC(=O)c1cccs1	?	-27%	-13%	-2%	-60*	7%
COc1ccc(-n2c(=O)c3c4c(sc3n(CC(=O)C(C)(C)C)c2=O)CCCC4)c(OC)c1	15µM*	?	-3%	0%	.	9%
O=C(Nc1ccc(F)cc1)Nc1nnc(Cc2ccccc2)s1	-15%	?	2%	?	28	.
COc1ccc(CNc2nc(NCc3ccc(OC)cc3)c3[nH]cnc3n2)cc1	?	29µM*	-29%	-27%	10	6%
CCOC(=O)c1c(C)n(-c2ccc(F)cc2)c2ccc(O)cc12	4%	-2%	-12%	-22%	7	.
Cc1ccc(Cn2c(NCCc3ccccc3)nc3c2c(=O)n(C)c(=O)n3C)cc1	6.5µM*	8.2µM*	-27%	-14%	?	9%
Cc1ccc(C(=O)OC2=C(C(=O)c3ccccc3)N(C)S(=O)(=O)c3ccccc32)cc1	?	?	-43%	?	.	2%
Cc1ccc(N2C(=O)C3NN=C(C(=O)OCc4ccccc4)C3C2=O)c(C)c1 (centres undefined)	38%	-5%	-38%	-10%	13	-1%
SMILES	TDP1 cell CPT	DT40 TDP1 no CPT	HepG2 viability	TGFb SMAD3 inh	IL1B secr inh	TDP1 block
COc1cc(CN2CCCCCC2)cc(OC)c1O	-9%	3%	10%	0%	-1	.
CC1=C(C(=O)N2CCCCCC2)CC(CC(=O)NC2CCCCC2)C(=O)N1CCC1=CCCCC1 (centres undefined)	13µM*	?	.	.	-27	.
CN(CCO)S(=O)(=O)c1ccc2c(c1)C(=NNC(N)=O)c1cc(S(=O)(=O)N(C)CCO)ccc1-2	2%	10%	1%	4%	0	3%
CC1(C(=O)Nc2ccc(Cl)c(C(F)(F)F)c2)Cc2c(-c3cccc(C(N)=O)c3)ccnc2O1 (centres undefined)	10µM*	6.5µM*	-59%	?	0	.
Cc1cc2nc(-c3ccc[nH]c3=O)n(Cc3ccc(F)cc3)c2cc1C	-13%	-21%	0%	22%	-21	.
COc1ccc(NC(=O)CN2C(=O)C(=O)N(C3CCCC3)C2=O)c(OC)c1	-5%	11%	-4%	1%	7	4%
Cc1ccc2nc(C)cc(C(=O)N3CCCC(N4CCN(c5ccccc5C)CC4)C3)c2c1 (centres undefined)	15µM*	?	16%	-3%	-3	3%
CC(/C=N/NC(=O)Cn1cnc2ccccc21)=C\c1ccccc1	23µM*	?	-41%	?	-3	6%
CCOC(=O)C[C@@H]1OC[C@H](C)N1S(=O)(=O)c1ccc(C)cc1	-31%	?	.	.	32	.
CCOC(=O)OCC1OC(C#Cc2ccc(F)cc2F)C=CC1OC(=O)OCC (centres undefined)	.	.	.	.	.	5%[21 µM]
COc1ccccc1NC(=O)CSc1nnc2c3ccccc3n(C(C)C)c2n1	3.7µM*	4.6µM*	-22%	-3%	.	.
Clc1ccc(NCc2nnc3n2CCCCC3)cc1	5%	9%	0%	-3%	-2	4%
